The list shows a part of the results. The true hit rate is not given.

To fix the notation:
B1: VH:VL chains; a variant is named by its letters at X, in order (parent)
chain 1: QVQLVQSGAEVKKPGASVKVSCKASGYTFTDYXMHWVRQAPGQGLEWMGXVNPNXXXTTYNQKFEGRVTMTTDTSTSTAYMELRSLRSDDTAVYYCARXNXLDXWGQGTTVTVSS
chain 2: DIQMTQSPSSLSASVGDRVTITCSVSSSVSSIYLHWYQQKPGKAPKLLIYSTSNLASGVPSRFSGSGSGTDFTLTISSLQPEDFATYYCQVYSGYPLTFGGGTKVEIK

Variants of B1 are the subject of the test. Description: yeast display scFab, FACS + sequencing. The following applies: with MET. Summed up:
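Two magnetic rounds on Protein A beads coated with HGFR-Fc, followed by FACS, were used to enrich a yeast surface scFab library mutated in the heavy-chain CDRs. FACS gated the top 50% antigen-positive cells after 3 h labelling at room temperature with 1 nM HGFR-Fc and anti-Myc in PBSB plus 1% milk. Binding to the antigen was scored positive when a sequence occurred in both antigen-positive samples from deep sequencing and negative when it occurred only in the input.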
In the case of VAEKGDVF, the antigen binding call is recorded as “no binding”.
Regarding VTGEDDWV, the antigen binding call is recorded as “no binding”.
As to DREGDDAV, the antigen binding call is listed as “no binding”.
Under SEARSDSF stands “no binding”; under YKRRDASD, “no binding”; under YKRGSASD, “binds”.
Under AKAGGASD stands “no binding”; under DTTGSDAV, “no binding”.
Then VAGTDDWV, with “no binding”; and YRRRGFAV, with “binds”.
For the variant YRRGGFVV, the antigen binding call is “binds”.
Then YRATDFVV, with “no binding”; and YRRRGFVV, with “binds”.
Then YTATGFAV, with “no binding”; and YRAGGFVV, with “binds”.
Then ATAGSASD, with “no binding”.
As to DRGGDDWV, the antigen binding call was “no binding”.
Then STGTSDLY, with “no binding”.
On to AATTDSGD, for which the antigen binding call is listed as “no binding”.
Regarding SAREGDAV, the antigen binding call is listed as “no binding”.
For YTRGASSS, the antigen binding call was “binds”.
Consider YRRGASSS, for which the antigen binding call is given as “binds”.
Under YTRGADLA stands “no binding”; under YTRGADGS, “no binding”.
Under AETKGSLA stands “no binding”.
Under SAAGGAAV chain 1 L45S stands “no binding”; under DAEEDAGY, “no binding”.
As for VKKEDAGD, the antigen binding call is “no binding”.
Then FGRGTSGD, with “no binding”.
Then FRRGDAGD, with “binds”; and FAARSYGD, with “no binding”; and FGRRTYGD, with “binds”.
Consider FKRGDAGD, for which the antigen binding call is recorded as “binds”.
Then FTGEAAGD, with “no binding”.
FRRGDALD: the antigen binding call is reported as “binds”.
Under FKTKSAGD stands “no binding”; under STAEDDWV, “no binding”.
In the case of VTAGDDAV, the antigen binding call is “no binding”.
As for AARADDVA, the antigen binding call is on record as “no binding”.
For YKTRGAGD chain 1 Q43R, the antigen binding call is on record as “binds”.
Under VRTRGAVD stands “binds”; under VTTRGAVA, “no binding”.
Under VTTGGAVD stands “no binding”.
Under YRTRGAVD stands “binds”; under YRTRGASD, “binds”.
For the variant DTTKGDGS, the antigen binding call is reported as “no binding”.
Then VEKGGDGV, with “no binding”; and DATRGAGD, with “no binding”; and YRTRGAGD, with “binds”.
Take SEARSDWD: the antigen binding call was “no binding”.
Turning to SKRETAWS, the antigen binding call is given as “binds”.
Then SKAKGAWS, with “binds”; and SETKGDWD, with “no binding”; and FEARDYWD, with “binds”.
Under DKAKGDGS stands “no binding”.
As for SKAGDAWD, the antigen binding call is on record as “no binding”.
Then FEETDAGD, with “no binding”.
Then SKAKGAWD, with “binds”; and DATGNVWS, with “no binding”; and YATTSFSF, with “no binding”.
Consider FKAKGAWD, for which the antigen binding call is recorded as “binds”.
SKERGDVD: the antigen binding call is listed as “no binding”.
Under SKRKSSSD stands “no binding”; under SKTKSDVD, “no binding”.
Then SKTRGAWD, with “binds”; and FGTKGAWD, with “no binding”; and SKAKGSSD, with “binds”.
Under FGEEDFSS chain 1 W105R stands “no binding”; under VGGTSDVV, “no binding”.
On to VEEEGSGV, for which the antigen binding call was “no binding”.
Turning to DRTGDDVY, the antigen binding call was “no binding”.
On to VRTGDSAY, for which the antigen binding call is on record as “binds”.
Under VEETSSLD stands “no binding”.
In the case of VRAGSSLD, the antigen binding call is given as “binds”.
Then VEAGDSLD, with “no binding”; and VRGKDSLD, with “binds”.
Under VRTKAVAY stands “no binding”.
Then VRAGDDVD, with “no binding”; and VTGTSSLD, with “no binding”; and VTGEDSLD, with “no binding”.
As for VRAGDSLD, the antigen binding call is reported as “binds”.
Consider VTTKSYLV, for which the antigen binding call is reported as “no binding”.
Take DAARGDGV: the antigen binding call is listed as “no binding”.
Regarding VAGTGSLD, the antigen binding call is recorded as “no binding”.
With VRAGSSWD, the antigen binding call is on record as “binds”.
VRKGGSLD: the antigen binding call is “binds”.
Under VRTGDSLD stands “binds”; under VRTGDDGV, “no binding”.
Then VKTGGSLD, with “no binding”.
Take AETKGFAV: the antigen binding call was “no binding”.
Under VKGASDVA stands “no binding”; under YRGGASGA, “binds”.
In the case of YRAAGSGA, the antigen binding call is reported as “binds”.
For the variant YEGGTSGA, the antigen binding call is “no binding”.
Then YRAGAAVA, with “binds”; and YTGTSSGA, with “no binding”.
Take YGGRAAGA: the antigen binding call is on record as “no binding”.
Then YRGRASGA, with “binds”.
Then VRAGADVA, with “no binding”.
Under VEEEGDAV stands “no binding”.
For the variant SREAASLA, the antigen binding call is “no binding”.
On to YRAGSSGA, for which the antigen binding call is given as “binds”.
For the variant YRARSSGA, the antigen binding call is on record as “binds”.
As for DRAGDAGA, the antigen binding call was “no binding”.
Under YRAGASLA stands “binds”.

Source of the values: the emibetuzumab library of Makowski et al. (2022).
